In PubChem BioAssay (NCI):
Compounds without any hit were thinned out: in the full panel of roughly 83,000, 20% have a hit.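 Results are percent growth after 48 hours of single-concentration exposure. 100 means growth as in untreated cells, lower positive values show inhibition; negative values down to -100 show cell death.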 Calls of active or inactive are those of the source. How the source made its calls: active means growth percent below 10; inactive means the rest.

Key:
Experiment in all cases: NCI-60 one-dose screen, 48 h (100 = growth as untreated, 0 = no growth, -100 = all killed)
Details in all cases: 10 µM unless noted
NCI-H23 lung = test system: NCI-H23 lung
NCI-H226 lung = test system: NCI-H226 lung
NCI-H322M lung = test system: NCI-H322M lung
HOP-62 NSCLC = test system: HOP-62 NSCLC
NCI-H460 lung = test system: NCI-H460 lung
786-0 renal = test system: 786-0 renal
MDA-MB-231 breast = test system: MDA-MB-231 breast
SF-268 CNS = test system: SF-268 CNS
SF-539 CNS = test system: SF-539 CNS
U251 CNS = test system: U251 CNS
UACC-62 melanoma = test system: UACC-62 melanoma
SK-MEL-28 melanoma = test system: SK-MEL-28 melanoma
SN12C renal = test system: SN12C renal
UO-31 renal = test system: UO-31 renal
OVCAR-8 ovarian = test system: OVCAR-8 ovarian
OVCAR-3 ovarian = test system: OVCAR-3 ovarian
MDA-MB-435 melanoma = test system: MDA-MB-435 melanoma
SW-620 colon = test system: SW-620 colon
MCF7 breast = test system: MCF7 breast
KM12 colon = test system: KM12 colon

Measured: growth

CCCCCCCCCCCCOc1ccc(C(=O)Oc2ccc(CSP3(=O)OCC4OC(n5cnc6c(N)ncnc65)C(F)C4OP(=O)(O)OCC4OC(n5ccc(=O)[nH]c5=O)C(F)C4O3)cc2)cc1 (stereo not given)
inactive: NCI-H23 lung 101% | NCI-H226 lung 85.5% | NCI-H322M lung 79% | HOP-62 NSCLC 115% | NCI-H460 lung 106% | 786-0 renal 89.1% | MDA-MB-231 breast 108% | SF-268 CNS 107% | SF-539 CNS 24% | U251 CNS 109% | UACC-62 melanoma 118% | SK-MEL-28 melanoma 121% | SN12C renal 109% | UO-31 renal 92.9% | OVCAR-8 ovarian 109% | OVCAR-3 ovarian 98.2% | MDA-MB-435 melanoma 106% | SW-620 colon 118% | MCF7 breast 93.4% | KM12 colon 106%

C/C(=C\c1cc(C(F)(F)F)n(-c2ccc(N)cc2)n1)[C@@H]1C[C@@H]2O[C@]2(C)CCC[C@H](C)[C@H](O)[C@@H](C)C(=O)C(C)(C)[C@@H](O)CC(=O)O1
inactive: NCI-H23 lung 24.4% | NCI-H226 lung 38.9% | NCI-H322M lung 22.2% | HOP-62 NSCLC 19.2% | UACC-62 melanoma 26.8% | SK-MEL-28 melanoma 39.1% | SN12C renal 23.1% | UO-31 renal 26.6% | SW-620 colon 26.5%
active: NCI-H460 lung 3.04% | 786-0 renal 8.49% | MDA-MB-231 breast 0.97% | SF-268 CNS 6.48% | SF-539 CNS -18.5% | U251 CNS 3.19% | OVCAR-8 ovarian 0.138% | OVCAR-3 ovarian -0.038% | MDA-MB-435 melanoma -22.6% | MCF7 breast 7.93% | KM12 colon 5.68%

CCCCCCCCCCOc1ccc(C(=O)Oc2ccc(CSP3(=O)OCC4OC(n5ccc(=O)[nH]c5=O)C(F)C4OP(=O)(O)OCC4OC(n5cnc6c(N)ncnc65)C(F)C4O3)cc2)cc1 (stereo not given)
inactive: NCI-H23 lung 103% | NCI-H226 lung 75.5% | NCI-H322M lung 84.8% | HOP-62 NSCLC 111% | NCI-H460 lung 108% | 786-0 renal 98.6% | MDA-MB-231 breast 111% | SF-268 CNS 104% | SF-539 CNS 23.1% | U251 CNS 104% | UACC-62 melanoma 111% | SK-MEL-28 melanoma 113% | SN12C renal 101% | UO-31 renal 98.5% | OVCAR-8 ovarian 104% | OVCAR-3 ovarian 97.6% | MDA-MB-435 melanoma 105% | SW-620 colon 115% | MCF7 breast 95.5% | KM12 colon 103%

O=c1[nH]c2cc(Cl)ccc2n1C1CCN(CCCC(c2ccc(F)cc2)c2ccc(F)cc2)CC1
active: NCI-H460 lung -49.2% | SK-MEL-28 melanoma -90.8% | UO-31 renal -48.3% | OVCAR-8 ovarian -56.7% | OVCAR-3 ovarian -99.6% | SW-620 colon -80.7% | MCF7 breast -32.4% | KM12 colon -94.6%
inactive: NCI-H23 lung 59.7% | NCI-H226 lung 126% | NCI-H322M lung 78.1% | HOP-62 NSCLC 67.2% | 786-0 renal 11.5% | MDA-MB-231 breast 29.2% | SF-268 CNS 24.8% | SF-539 CNS 15.5% | U251 CNS 29.4% | UACC-62 melanoma 39.7% | SN12C renal 20.1% | MDA-MB-435 melanoma 18.2%

COC1=CC(=O)OC(CCc2ccc3c(c2)OCO3)C1 (stereo not given)
inactive: NCI-H23 lung 121% | NCI-H226 lung 105% | NCI-H322M lung 132% | HOP-62 NSCLC 106% | NCI-H460 lung 103% | 786-0 renal 112% | MDA-MB-231 breast 114% | SF-268 CNS 101% | SF-539 CNS 103% | U251 CNS 89% | UACC-62 melanoma 107% | SK-MEL-28 melanoma 117% | SN12C renal 107% | UO-31 renal 101% | OVCAR-8 ovarian 96.1% | OVCAR-3 ovarian 122% | MDA-MB-435 melanoma 112% | SW-620 colon 102% | MCF7 breast 86.9% | KM12 colon 109%

c1ccc(CCN2CCCCC2Cc2ccccc2)cc1 (stereo not given)
inactive: NCI-H23 lung 86.2% | NCI-H226 lung 102% | NCI-H322M lung 78.5% | HOP-62 NSCLC 97.2% | NCI-H460 lung 116% | 786-0 renal 102% | MDA-MB-231 breast 96.4% | SF-268 CNS 99.4% | SF-539 CNS 101% | U251 CNS 98.5% | UACC-62 melanoma 92.4% | SK-MEL-28 melanoma 97.5% | SN12C renal 99.2% | UO-31 renal 74.7% | OVCAR-8 ovarian 106% | OVCAR-3 ovarian 103% | MDA-MB-435 melanoma 118% | SW-620 colon 107% | MCF7 breast 96.1% | KM12 colon 103%

O=[N+]([O-])c1ccccc1N1CCNCC1
inactive: NCI-H23 lung 96.4% | NCI-H226 lung 107% | NCI-H322M lung 96% | HOP-62 NSCLC 89.4% | NCI-H460 lung 109% | 786-0 renal 94.1% | MDA-MB-231 breast 114% | SF-268 CNS 95.2% | SF-539 CNS 99.8% | U251 CNS 97.4% | UACC-62 melanoma 95.8% | SK-MEL-28 melanoma 104% | SN12C renal 97.1% | UO-31 renal 84.6% | OVCAR-8 ovarian 107% | OVCAR-3 ovarian 101% | MDA-MB-435 melanoma 103% | SW-620 colon 104% | MCF7 breast 105% | KM12 colon 101%

CC(=O)N(C)C1=Nc2ccc(Cl)cc2C(c2ccccc2)=[N+]([O-])C1
inactive: NCI-H23 lung 101% | NCI-H226 lung 105% | NCI-H322M lung 82.6% | HOP-62 NSCLC 96.3% | NCI-H460 lung 111% | 786-0 renal 110% | MDA-MB-231 breast 109% | SF-268 CNS 105% | SF-539 CNS 104% | U251 CNS 111% | UACC-62 melanoma 93.7% | SK-MEL-28 melanoma 124% | SN12C renal 97.2% | UO-31 renal 80.7% | OVCAR-8 ovarian 102% | OVCAR-3 ovarian 117% | MDA-MB-435 melanoma 111% | SW-620 colon 107% | MCF7 breast 104% | KM12 colon 107%
